Source: PubChem BioAssay AID624481 (The Scripps Research Institute Molecular Screening Center, 2012)
Activity calls are given as the source filed them. Rule as the data show it: active = inhibition above about 50%; inactive = the rest.

These compounds were tested against Prolyl endopeptidase-like (Mus musculus) (UniProt Q8C167) (assay: purified PREPL inhibitors, PREPL inhibitor project, biochemical, gel-based competitive ABPP, fluorescence, HTS hits (AID 624481)). Details: at 20 µM, hits give high values.
Chain of Prolyl endopeptidase-like (Mus musculus) (Q8C167 whole entry, looked up): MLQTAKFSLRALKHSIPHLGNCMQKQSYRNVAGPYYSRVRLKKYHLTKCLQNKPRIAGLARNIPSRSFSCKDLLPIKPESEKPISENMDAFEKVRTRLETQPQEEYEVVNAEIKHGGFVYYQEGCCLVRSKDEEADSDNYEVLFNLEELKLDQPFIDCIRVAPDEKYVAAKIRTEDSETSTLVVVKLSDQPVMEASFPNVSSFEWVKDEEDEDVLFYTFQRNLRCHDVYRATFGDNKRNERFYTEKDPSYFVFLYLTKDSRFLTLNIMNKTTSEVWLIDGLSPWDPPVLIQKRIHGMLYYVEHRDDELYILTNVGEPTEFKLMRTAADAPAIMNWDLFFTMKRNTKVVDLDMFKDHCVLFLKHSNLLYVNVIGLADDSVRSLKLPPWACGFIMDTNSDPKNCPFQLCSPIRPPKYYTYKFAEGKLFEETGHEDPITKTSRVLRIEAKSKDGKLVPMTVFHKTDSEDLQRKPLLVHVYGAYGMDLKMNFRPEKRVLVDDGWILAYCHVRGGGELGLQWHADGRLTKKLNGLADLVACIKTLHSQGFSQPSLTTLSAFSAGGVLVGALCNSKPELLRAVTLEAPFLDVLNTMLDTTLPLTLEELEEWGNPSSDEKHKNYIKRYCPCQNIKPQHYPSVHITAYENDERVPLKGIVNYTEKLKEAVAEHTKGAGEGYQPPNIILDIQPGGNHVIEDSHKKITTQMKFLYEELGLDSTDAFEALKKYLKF

inhibition, inactive:
CC(C)NCC(O)Cn1c2c(c3ccccc31)CCc1c-2cnn1-c1ccccc1 (stereo not given) -123%
O=C1N/C(=C/c2ccc(N3CCOCC3)cc2)C(=O)N1Cc1ccc(F)cc1 -30%
CN1CCc2c(sc3c2C(=O)NC(c2cn(Cc4ccccc4)c4ccccc24)N3)C1 (stereo not given) 7%
CC(=O)Nc1ccc(C(=O)Cn2c3[n+](c4c(F)c(F)ccc42)CCCCC3)cc1 -42%
CN1CCN(C(=O)C2=C[C@@H](c3ccc4c(c3)OCO4)C[C@@H](OCc3ccc(CO)cc3)O2)CC1 -46%
O=C1NC(Cc2c[nH]c3ccccc23)C(=O)N1Cc1ccc(CN2C(=O)NC(Cc3c[nH]c4ccccc34)C2=O)cc1 (stereo not given) 28%
c1ccc2c(NCCc3c[nH]c4ccccc34)c3ccccc3nc2c1 -49%
C=CC[n+]1c(-c2ccc(Cl)cc2Cl)csc1Nc1ccc(NC(C)=O)cc1 -43%
CCN(CC)c1ccc2cc(C(N)=O)c(=NNC(=O)c3ccncc3)oc2c1 -14%
COc1ccc2cc1Oc1ccc(cc1)CC1c3c(cc(OC)c4c3Oc3cc5c(cc3O4)CCNC5C2)CCN1C (stereo not given) -113%
COc1cccc(C2=CC(c3ccc(N(C)C)cc3)n3nnnc3N2)c1 (stereo not given) -95%
CC1CC(C)CN(C(=O)c2ccc3c(c2NCCO)C(=O)c2ccccc2C3=O)C1 (stereo not given) 7%
COc1ccc(OCC(=O)NNc2c3ccccc3nc3ccccc23)cc1 -2%
c1ccc(CCNc2nc(-c3ccccn3)nc3ccccc23)cc1 -127%
COc1cccc(C2CC(c3ccc(C)cc3)Nc3nc(N)nn32)c1 (stereo not given) -27%
COc1ccc(N2CCN(c3cc(C)nc4ccc(OC)cc34)CC2)cc1 -69%
COc1ccc(CCNC(=O)c2cc3c(=O)n4ccccc4nc3n(CCCN3CCOCC3)c2=N)cc1 -26%
COCCn1c(-c2ccc(Br)cc2)csc1=Nc1cccnc1 43%
Cc1ccc(C2CC(c3cccc(Cl)c3)n3nc(N)nc3N2)cc1 (stereo not given) -71%
CCCCC(CC)C(=O)Nc1cc(C(=O)NCCC)ccc1N1CCC2(CC1)CC(c1ccccc1)=NO2 (stereo not given) -141%
COc1ccc2c(CC(=O)Nc3ccc(N4CCOCC4)cc3)coc2c1 -44%
Cc1ccc(C2CC(c3cccc(C)c3)n3nc(N)nc3N2)cc1 (stereo not given) -40%
CN1CCN(C(=O)C2=C[C@@H](c3ccc(C(F)(F)F)cc3)C[C@@H](OCc3ccc(CO)cc3)O2)CC1 -83%
COc1ccc2nc3cc(Cl)ccc3c(Nc3cc(CN4CCCC4)c(O)c(CN4CCCC4)c3)c2n1 -45%
CC[C@@H](C)[C@@H]1CN([C@@H](C)CN2CCC[C@H]2CN2C(N)=NC[C@H]2C(C)C)C(=N)N1CCc1ccc(Cl)c(Cl)c1 -48%
